The structures appear in SMILES notation. In all, about 2,300 compounds went through this assay and about 20 (0.9%) were called active. The sample holds actives, similar compounds and a random draw of the others, so the mix is not that of the screen.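 The calls were made as follows: active = mean activation across replicates above 26.72%, the hit cutoff set for this confirmation screen; inactive = the rest.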

The target of this experiment is G-protein coupled receptor 151 (Homo sapiens) (UniProt Q8TDV0). The experiment is described as follows: GPR151 agonism via beta-arrestin recruitment – cell-based, PathHunter beta-arrestin, luminescence, set 2, confirmation (AID 1508608).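 Also: 0% = plate median of compound wells and 100% = EA reagent high control.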 To be noted: GPR151 PathHunter beta-arrestin cells, 90 min, at 11.2 µM, stronger effect = higher value, 100% = signal from added EA reagent.
Chain of G-protein coupled receptor 151 (Homo sapiens) (Q8TDV0 whole entry, looked up): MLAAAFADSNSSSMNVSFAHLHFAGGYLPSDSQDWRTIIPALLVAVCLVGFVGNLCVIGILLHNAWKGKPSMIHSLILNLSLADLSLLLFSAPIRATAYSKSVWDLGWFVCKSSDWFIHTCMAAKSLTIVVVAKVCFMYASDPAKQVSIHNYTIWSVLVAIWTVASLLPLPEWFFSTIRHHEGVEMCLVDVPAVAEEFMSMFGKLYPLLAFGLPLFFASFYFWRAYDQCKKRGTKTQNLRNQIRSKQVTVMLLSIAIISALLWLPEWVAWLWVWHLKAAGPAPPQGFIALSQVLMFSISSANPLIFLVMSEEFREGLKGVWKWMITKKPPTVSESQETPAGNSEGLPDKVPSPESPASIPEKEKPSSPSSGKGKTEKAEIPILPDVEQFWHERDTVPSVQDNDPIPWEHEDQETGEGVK
In the case of `CCCOC1CCCN(Cc2c(C(=O)N(C)CCc3ccccc3)nc3sccn23)C1` (stereo unspecified), the activation is 6.38% (inactive).
Then `Cc1cccc(C2c3[nH]c4ccccc4c3CCN2C(=O)CCN2CCCCO2)n1` (stereo unspecified), with 2.25% (inactive); and `O=C(Cn1c(=O)n(Cc2ccccc2Cl)c(=O)c2cccnc21)Nc1ccc(F)cc1`, with -1.3% (inactive); and `Nc1nc(NC(=O)c2ccccc2)nn1-c1ccccc1`, with -4.73% (inactive).
On to `CC1CC(C)CN(C(=O)c2ccc(NCc3cccs3)c(S(=O)(=O)Nc3cc(F)ccc3F)c2)C1` (stereo unspecified), for which the activation is 3.31% (inactive).
With `Cc1cc2c(cc1S(=O)(=O)N1CCN(C3CCCCC3)CC1)OCC(=O)N2`, the activation is -3.55% (inactive).
As to `CCN(c1ccccc1)c1ncnc2c1cnn2-c1ccc(Cl)cc1`, the activation is 5.9% (inactive).
The figure for `Cc1sc2c(c1C)c(=O)n(CCc1ccccc1)c(=O)n2CC(N)=O` is -0.97% (inactive).
In the case of `Cc1cccc(N(CCCN2C(=O)c3cccc4cccc(c34)C2=O)C(=O)c2cccs2)c1`, the activation was 2.61% (inactive).
With `Cc1ccc(-c2nc3ncccn3c2NC2CCCCC2)o1`, the activation is -5.26% (inactive).
Consider `CC[n+]1c(/C=C2\Sc3ccc(C)cc3N2CCO)ccc2ccccc21`, for which the activation was 31.2% (active).
As to `CC(=O)Cc1nsc(Nc2ccc(C)c(Cl)c2)n1`, the activation is 3.54% (inactive).
Take `Cc1ccccc1OCC(=O)Nc1ccc(N2C(=O)c3ccc([N+](=O)[O-])cc3C2=O)cc1`: the activation is 6.85% (inactive).
For `CC(C)CC(NC(=O)C(C)NC(=O)CNC(=O)C(NC=O)C(C)C)C(=O)NC(C)C(=O)NC(C(=O)NC(C(=O)NC(C(=O)NC(Cc1c[nH]c2ccccc12)C(=O)NC(CC(C)C)C(=O)NC(Cc1c[nH]c2ccccc12)C(=O)NC(CC(C)C)C(=O)NC(Cc1c[nH]c2ccccc12)C(=O)NC(CC(C)C)C(=O)NC(Cc1c[nH]c2ccccc12)C(=O)NCCO)C(C)C)C(C)C)C(C)C` (stereo unspecified), the activation is 101% (active).
Turning to `Cc1sc2ncn(CC(=O)Nc3ccc(Oc4ccc(Cl)cc4)cc3)c(=O)c2c1C`, the activation was 2.02% (inactive).
`CCOc1cc(OCC)cc(C(=O)Nc2ccc(Br)cn2)c1`: the activation was 8.34% (inactive).
Then `FC(F)(F)c1nc(Nc2ccccc2Cl)sc1-c1ccccc1`, with 4.88% (inactive).
`COc1ccc(CCNC(=O)/C=C\C(=O)O)cc1OC`: the activation was 1.57% (inactive).
For `Cc1nn(-c2ccccc2)c(Cl)c1/C=N\O`, the activation was 1.25% (inactive).
With `CCC(C)NC(=O)c1cc2c(=O)oc3ccccc3c2s1` (stereo unspecified), the activation is 1.06% (inactive).
The figure for `CCOC(=O)c1cnc2c(OC)cccc2c1NC1CCCCCC1` is 18.4% (inactive); for `O=C(NCC1CCC2(CCN(C(=O)Cc3cccc(F)c3)CC2)O1)c1ccccc1F` (stereo unspecified) it is 0.36% (inactive); for `C=C(CC(NP(=O)(OCC)OCC)(C(=O)OC)C(F)(F)F)c1ccccc1` (stereo unspecified) it is 1.36% (inactive).
Then `COc1ccc(CCn2c(-c3ccc(Cl)cc3)csc2=Nc2ccc(F)cc2)cc1OC`, with 2.13% (inactive); and `COc1ccc(-n2nc3c(c2NC(=O)c2c(F)cccc2F)CS(=O)(=O)C3)cc1`, with -1.16% (inactive); and `COc1ccc(-c2onc(C(F)(F)F)c2-c2ccc(Cl)cc2)c(O)c1`, with 0.9% (inactive).
For the compound `Cc1ccc(CN2CCN(Cc3ccc4cc(F)ccc4n3)CC2CCO)o1` (stereo unspecified), the activation was 4.51% (inactive).
Regarding `COc1ccc(CCN2C(=O)c3cccnc3C2=O)cc1OC`, the activation is 2.67% (inactive).
As for `O=c1c2sc3ccccc3c2n(CCN2CCOCC2)c(=O)n1Cc1ccccn1`, the activation was 1.89% (inactive).
Then `CCOc1ccc(/C=N/NC(=O)c2ccccc2OC(C)C)cc1O`, with -4.49% (inactive); and `COc1cc(Nc2ccnc(Nc3ccc(N4CCOCC4)cc3)n2)cc(OC)c1OC`, with 4.44% (inactive); and `CC(=O)N1CCc2cc(Br)cc(S(=O)(=O)Nc3ccc(C)cc3C)c21`, with -9.66% (inactive).
As to `CCC(C)NC(=O)CSc1nnc(-c2ccc(C)cc2)c(-c2ccc(C)cc2)n1` (stereo unspecified), the activation was 6.79% (inactive).
As for `CC(C)C[C@@H]1NC(=O)[C@H]2CN(Cc3cn(C)nc3-c3ccccc3)CCN2C1=O`, the activation is 3.84% (inactive).
Regarding `CCCn1c(=O)c2c(nc3n2CC(C)CN3c2cccc(Cl)c2)n(C)c1=O` (stereo unspecified), the activation was 3.55% (inactive).
Consider `COC(=O)c1cc(Nc2ncnc3c2cnn3-c2ccc(Cl)cc2)cc(C(=O)OC)c1`, for which the activation was 5.3% (inactive).
For the compound `O=C(CSc1nc(-c2ccccc2)cn1-c1ccccc1)Nc1ccccc1Cl`, the activation is 6.36% (inactive).
As to `CCC1Oc2ccccc2N(CC(=O)NC2CCCCCC2)C1=O` (stereo unspecified), the activation is -3.51% (inactive).
In the case of `Cc1ccc(NC(=O)c2ccccc2F)c(Br)c1`, the activation was -2.79% (inactive).
Regarding `COc1ccc(CCNc2ccnc(Nc3ccc(N4CCOCC4)cc3)n2)cc1`, the activation is 28.5% (active).
`CCC[n+]1c(/C=C2\Sc3ccccc3N2CC)ccc2ccccc21`: the activation is 15.4% (inactive).

The record behind these values is PubChem BioAssay AID1508608 (The Scripps Research Institute Molecular Screening Center, 2020).
